MRP-1 activ: H69AR viability gain despite doxorubicin, primary screen, MRP-1 activator project, H69AR cells, CellTiter-Glo. viability rescue. viability increase, % at 10 µM. actives 0.61% (n = 140,000);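 active = viability gain under doxorubicin at or above a set limit, the compound median plus 3 SD, cut at about 4.7% in these data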;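 note: MRP-1 overexpressing cells given doxorubicin 25 µM after compound pretreatment; 18-22 h compound pretreatment then 72 h with doxorubicin before readout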
MRP reversal: reversal of MRP1-mediated doxorubicin resistance, primary screen, H69AR cells, doxorubicin co-treatment | actives 0.04% (n = 85,000) | differential viability (reversal), % at 10 µM | H69AR cells + 2 uM doxorubicin, CellTiter-Glo, 72 h | AID 602, 2007;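 active = viability drop by adding the cancer drug above about 55%, with treated viability meeting a 40% cutoff, limit read from the data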;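 note: larger differential means the compound sensitizes cells more to doxorubicin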
Phagocyt inh: inhibitors of macrophage phagocytosis, primary screen, imaging, J774A.1 cells, IgG beads; J774A.1 macrophage IgG-bead phagocytosis; inhibition, % at 5 µM; actives 0.07% (n = 110,000);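 active = inhibition above the mean of the plate negative controls plus 5 SD, cut at about 13% in these data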;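 note: phagocytic index as fraction of beads internalized from green versus red external bead signal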
Each line names hits and unclear results; the compound was inactive in the other large screens; [ ] = dose if it differs, or a comment. Rows were chosen to be rich in hits. Some 0.69% of all compounds tested hit in one or more screens of this group.

COc1cccc(N2CCN(Cc3nc4scc(-c5ccccc5)c4c(=O)[nH]3)CC2)c1	none (no result: MRP reversal)
COc1cccc(Cn2nnc(C(=O)NCCc3ccc(Cl)cc3)c2N)c1	none
Cc1nc(SCC(=O)N2CCN(c3ccccc3)CC2)c2c(=O)n(C)c(=O)n(C)c2n1	none (no result: MRP-1 activ, Phagocyt inh)
Nc1ccc(N2CCN(C(=O)c3ccco3)CC2)cc1	none (no result: Phagocyt inh)
CC(=O)N1CCN=C1SCc1ccccc1F	MRP-1 activ 5.1
O=C(Nc1ccc2c(c1)OCO2)C1CCN(S(=O)(=O)Cc2ccccc2)CC1	none
Cn1nc(C(F)(F)F)c2cc(NC(=O)OCc3ccc(C(C)(C)C)cc3)sc21	MRP-1 activ 7.1
Oc1ccc2ccccc2c1C=Nc1ccccc1-c1nc2ccccc2[nH]1	none (no result: MRP reversal)
CCOC(=O)c1cc(=O)c2c([N+](=O)[O-])ccc(OC)c2o1	none (no result: MRP reversal)
COc1ccc(CNC(=O)CSCc2ccccc2Cl)cc1	none (no result: MRP reversal)
CC(C)C(=O)N=C1NC(=O)CS1	none (no result: MRP reversal)
CCNS(=O)(=O)c1cccc(C(=O)c2c(C)cc3ccccn23)c1	none (no result: MRP reversal)
CC(=O)N1CCN=C1SCc1ccccc1Cl	none
NC(=S)N/N=C/c1ccc(-c2cc(Cl)cc(Cl)c2)o1	none
Nc1nonc1-c1noc(COc2ccccc2Cl)n1	none
O=C(O)c1ccc(-c2cccc(Cl)c2)o1	none (no result: MRP-1 activ, Phagocyt inh)
C=CCc1c(C)nc(-c2ccccc2)nc1N/N=C(\C)c1ccc(N)cc1	MRP-1 activ 5.7 (no result: MRP reversal)
COC(=O)N/N=C/c1ccc(-c2cccc(Cl)c2)o1	MRP-1 activ 4.8 (no result: MRP reversal)
CCN(CC)S(=O)(=O)c1cc(C(=O)Nc2nncs2)c(Cl)cc1Cl	Phagocyt inh 26.4
Cc1cc(C)n(Cc2ccc(NC(=O)c3ccc(COc4ccccc4Br)cc3)cc2)n1	none (no result: MRP reversal, Phagocyt inh)
CN1CCc2c(c3c(n2C)CCN(C)[C@H]3c2ccccc2F)[C@@H]1c1ccccc1F	none (no result: MRP reversal, Phagocyt inh)
O=C(c1ccc(-c2cccc(Cl)c2)o1)N1CCN(c2ccc([N+](=O)[O-])cc2)CC1	MRP-1 activ 4.7 (no result: MRP reversal)
CCCc1nc(SCC(=O)Nc2nc3c(s2)CCCC3)c2ccccc2n1	none (no result: MRP reversal, Phagocyt inh)
O=C(CSc1nnc(-c2ccccc2)n1-c1ccccc1)NCc1ccco1	none
Cn1c2c(c(=O)n(C)c1=O)C(c1cccc(Br)c1)C1C(=O)c3ccccc3C1=N2 (configuration not stated)	none (no result: MRP-1 activ, Phagocyt inh)
Cn1cccc1/C=C1\SC(=S)N(NC(=O)c2ccccc2)C1=O	none (no result: MRP reversal)
O=C(CSc1nnc(-c2ccccc2)n1-c1ccc(Cl)cc1)N/N=C/c1ccco1	MRP-1 activ 5.2 (no result: MRP reversal)
O=C(CCn1c(=O)[nH]c2ccsc2c1=O)N1CCN(c2cccc(Cl)c2)CC1	none
COc1cc2nc(-c3ccc(Br)o3)oc(=O)c2cc1OC	Phagocyt inh 95
O=C(CCn1cnc2ccccc2c1=O)Nc1nc2c(s1)CCCC2	Phagocyt inh 41[artifact]
O=C1CC(C2CCCO2)C(=O)N1Cc1ccccc1 (configuration not stated)	Phagocyt inh 69.1
Cc1cc(-c2ccccc2)nc(N/N=C/c2ccc([N+](=O)[O-])cc2)n1	none (no result: MRP reversal)
CCC(=O)N1CCN=C1SCc1ccc(Cl)cc1	none
O=S(=O)(/C=C/c1ccccc1)Oc1ccccc1	Phagocyt inh 166
CC1CCN(CC(=O)Nc2cccc(C(=O)Nc3cccc(C(F)(F)F)c3)c2)CC1	none (no result: MRP reversal, Phagocyt inh)
CCCn1c(SCc2cc(=O)oc3ccc4ccccc4c23)n[nH]c1=O	none
CCc1ccc(-c2nc(-c3ccncc3)no2)cc1	MRP-1 activ 5.8
Cc1cnn(-c2cc(Oc3ccccc3)ncn2)c1	MRP-1 activ 4.8
CCC(=O)N1CCN=C1SCc1ccccc1	MRP-1 activ 5.1
Cc1ccc2[nH]c(=O)c(C(c3nnnn3C3CCCC3)N3CCCc4ccccc43)cc2c1 (configuration not stated)	MRP-1 activ 19 (no result: Phagocyt inh)
COC(=O)c1c(NC(=O)c2cccs2)sc2c1CCC(C)C2 (configuration not stated)	none
CCCC(=O)Nc1ccc2c(c1)c1ccccc1n2CC	none (no result: MRP reversal)
O=S(=O)(/C=C/c1ccccc1)N1CCN(c2ccccc2)CC1	none
COCCNC(=O)C(C)Oc1ccc(Cl)cc1Cl (configuration not stated)	none (no result: MRP reversal)
C=CCc1c(C)nc(-c2ccccc2)nc1Nc1ccccc1O	none (no result: MRP reversal)
CCOC(=O)c1c(-c2cccs2)csc1NC(C)=O	none (no result: Phagocyt inh)
CCOC(=O)c1cnc2ccc(OCC)cc2c1N(C)Cc1ccccc1	none (no result: MRP reversal)
Cc1cccc(N2C(=O)CC(Sc3nc(-c4ccccc4)c4cc(Cl)ccc4n3)C2=O)c1 (configuration not stated)	none (no result: MRP reversal)
Cc1nn(-c2ccccc2)c(Cl)c1/C=N/NC(=O)CNC(=O)c1ccccc1Cl	none (no result: MRP reversal)
C=C(C)CN1CCN(S(=O)(=O)c2ccc(C)c(N(C)S(=O)(=O)c3ccc(C)cc3)c2C)CC1	none (no result: MRP reversal)
CCN(CC)CCOC(=O)c1ccc(NC(=O)CNC(=O)C2CCCCC2)cc1	none (no result: MRP reversal)
Cc1cccc2nc(-c3ccccc3)nc(N[C@@H](CO)c3ccccc3)c12	none (no result: MRP reversal)
Cc1c(C(=O)Nc2ccc(-c3nnc4n3CCCCC4)cc2)oc2ccc(Br)cc12	none (no result: MRP reversal, Phagocyt inh)
Cc1ccc(S(=O)(=O)NCC(=O)OCC(=O)c2c(N)n(C)c(=O)n(C)c2=O)cc1	none (no result: MRP reversal)
O=[N+]([O-])c1ccc2cn(-c3ccccc3)nc2c1	none (no result: MRP reversal)
CCN=c1scc(C)n1/N=C/c1ccc(O)c(O)c1O	MRP-1 activ 6.2 (no result: MRP reversal)
CC(NC(=O)c1ccc(Br)cc1)c1ccc2c(c1)CCCC2 (configuration not stated)	MRP-1 activ 5.6 (no result: MRP reversal)
Cc1cccc(OCc2nc(-c3nonc3N)no2)c1C	MRP-1 activ 5.2
CCOc1ccc2c(c1)c(N=O)c(O)n2C	MRP-1 activ 6.0 (no result: MRP reversal)
CC(C)N(Cc1cc2ccccc2[nH]c1=O)C(=O)C(C)(C)C	MRP-1 activ 9.3
O=c1cc(-c2ccccc2)[nH]n1-c1ccc([N+](=O)[O-])cc1	none (no result: MRP reversal, Phagocyt inh)
Cc1ccc(OCC(=O)Nc2ccc(-c3nc4ncccc4o3)cc2)c(C)c1	none
O=C(Nc1ccc2c(c1)OCO2)NC1CCN(Cc2ccccc2)CC1	Phagocyt inh 28[artifact] (no result: MRP reversal)
O=C(NC1(C(F)(F)F)N=C(c2ccccc2)NC1=O)c1ccccc1F (configuration not stated)	none (no result: MRP reversal)
CCOC(=O)N1CCN(c2nc(-c3cccc(OC)c3)cc(C(F)(F)F)n2)CC1	MRP-1 activ 8.7
Cc1nn(-c2ccccc2)c(Cl)c1C(=O)Nc1nnc(C2CCCC2)s1	none
C=CCc1c(C)nc(C)nc1N/N=C/c1ccccc1	none
Cc1ccc(-c2nc3ncccn3c2NC2CCCC2)o1	none (no result: Phagocyt inh)
CSc1cc(C)n(-c2ccccc2)c(=S)c1C(C)=O	none (no result: MRP reversal)
N#C/C(=N\Nc1ccccc1)C(=N)N1CCOCC1	MRP-1 activ 6.8 (no result: MRP reversal)
COCCNC(=O)C1CCN(S(=O)(=O)c2ccccc2)CC1	none (no result: MRP reversal)
Cc1ccc(-c2nnc3ccc(SCC(=O)N4CCCCC4)nn23)cc1	none (no result: MRP-1 activ, Phagocyt inh)
CCn1c(=O)cc(SCC(=O)Nc2ccccc2N2CCN(C)CC2)c2ccccc21	none (no result: MRP-1 activ, Phagocyt inh)
COC(=O)c1ccccc1NC(=O)c1cccs1	MRP reversal 56
